From PubChem BioAssay (NCI)
About 83,000 compounds went through this panel and 20% of them were active in at least one assay; those are over-represented in the sample as a whole.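 48-hour exposure, single concentration, 96-well plates; percent growth endpoint where 0 means no net growth. Active: below 10.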 Calls of active or inactive are those of the source.

Key:
Assay in all cases: NCI-60 one-dose screen, 48 h (100 = growth as untreated, 0 = no growth, -100 = all killed)
Settings in all cases: 10 µM unless noted
RPMI-8226 leukemia = test system: RPMI-8226 leukemia
OVCAR-8 ovarian = test system: OVCAR-8 ovarian
OVCAR-5 ovarian = test system: OVCAR-5 ovarian
OVCAR-4 ovarian = test system: OVCAR-4 ovarian
SK-OV-3 ovarian = test system: SK-OV-3 ovarian
IGROV1 ovarian = test system: IGROV1 ovarian
OVCAR-3 ovarian = test system: OVCAR-3 ovarian
HS 578T breast = test system: HS 578T breast
NCI/ADR-RES ovarian = test system: NCI/ADR-RES ovarian
T-47D breast = test system: T-47D breast
BT-549 breast = test system: BT-549 breast
MDA-MB-435 melanoma = test system: MDA-MB-435 melanoma
SW-620 colon = test system: SW-620 colon
MCF7 breast = test system: MCF7 breast
HCT-116 colon = test system: HCT-116 colon
HCC-2998 colon = test system: HCC-2998 colon
KM12 colon = test system: KM12 colon

Measured: growth

COc1ccc(-c2cnc(-c3ccncc3-c3cccc(OC)c3)o2)cc1
inactive: OVCAR-8 ovarian 26% | OVCAR-5 ovarian 57.4% | OVCAR-4 ovarian 37.6% | IGROV1 ovarian 37.1% | HS 578T breast 53.3% | NCI/ADR-RES ovarian 10.1% | T-47D breast 37.2% | BT-549 breast 37.1% | SW-620 colon 22.5% | MCF7 breast 16.4% | HCC-2998 colon 17.3%
active: RPMI-8226 leukemia 8.95% | SK-OV-3 ovarian -5.44% | OVCAR-3 ovarian -13.1% | MDA-MB-435 melanoma 4.88% | HCT-116 colon 4.92% | KM12 colon -28.6%

N=c1nc(N2CCCCC2)cc(N)n1O
inactive: RPMI-8226 leukemia 109% | OVCAR-8 ovarian 103% | OVCAR-5 ovarian 103% | OVCAR-4 ovarian 92.5% | SK-OV-3 ovarian 103% | IGROV1 ovarian 118% | OVCAR-3 ovarian 112% | HS 578T breast 109% | NCI/ADR-RES ovarian 122% | T-47D breast 100% | BT-549 breast 106% | MDA-MB-435 melanoma 107% | SW-620 colon 109% | MCF7 breast 84.2% | HCT-116 colon 106% | HCC-2998 colon 105% | KM12 colon 107%

CN(C)CCCN1c2ccccc2CCc2ccccc21
inactive: RPMI-8226 leukemia 99.4% | OVCAR-8 ovarian 97.4% | OVCAR-5 ovarian 103% | OVCAR-4 ovarian 68.7% | SK-OV-3 ovarian 94.1% | IGROV1 ovarian 94.8% | OVCAR-3 ovarian 116% | HS 578T breast 103% | NCI/ADR-RES ovarian 107% | T-47D breast 91.8% | BT-549 breast 95.8% | MDA-MB-435 melanoma 102% | SW-620 colon 111% | MCF7 breast 80.5% | HCT-116 colon 96.6% | HCC-2998 colon 99.7% | KM12 colon 103%

CCOC(=O)c1cc(N)nc2ccccc12
inactive: RPMI-8226 leukemia 106% | OVCAR-8 ovarian 108% | OVCAR-5 ovarian 109% | OVCAR-4 ovarian 109% | SK-OV-3 ovarian 101% | IGROV1 ovarian 120% | OVCAR-3 ovarian 109% | HS 578T breast 82.7% | NCI/ADR-RES ovarian 104% | T-47D breast 93.7% | BT-549 breast 105% | MDA-MB-435 melanoma 108% | SW-620 colon 91.8% | MCF7 breast 107% | HCT-116 colon 102% | HCC-2998 colon 111% | KM12 colon 98.4%

CCN1C(=O)/C(=C/N2N=C(c3ccc(Cl)cc3)CC2c2ccc(OC)cc2)SC1=S (centres undefined)
inactive: RPMI-8226 leukemia 101% | OVCAR-8 ovarian 93.1% | OVCAR-5 ovarian 101% | OVCAR-4 ovarian 84.4% | SK-OV-3 ovarian 87.4% | IGROV1 ovarian 84.3% | OVCAR-3 ovarian 104% | HS 578T breast 95.2% | NCI/ADR-RES ovarian 96.8% | T-47D breast 70.1% | BT-549 breast 85.1% | MDA-MB-435 melanoma 97.1% | SW-620 colon 97.6% | MCF7 breast 82.4% | HCT-116 colon 85.8% | HCC-2998 colon 97.7% | KM12 colon 97.6%

C=C1C(=O)O[C@H]2[C@H]1CC/C(COC(=O)NCc1[nH]nc3ccccc13)=C\CC[C@@]1(C)O[C@@H]21
active: RPMI-8226 leukemia -10.2% | IGROV1 ovarian -20.8% | OVCAR-3 ovarian 5.37% | SW-620 colon -28.9% | HCT-116 colon -80.7%
inactive: OVCAR-8 ovarian 35.3% | OVCAR-5 ovarian 58.5% | OVCAR-4 ovarian 67.9% | SK-OV-3 ovarian 75.6% | HS 578T breast 62.5% | NCI/ADR-RES ovarian 85.7% | T-47D breast 37.4% | BT-549 breast 24.3% | MDA-MB-435 melanoma 37.3% | MCF7 breast 17.9% | HCC-2998 colon 87.5% | KM12 colon 55.8%

O=C(N/N=C/c1ccc([N+](=O)[O-])o1)c1ccc(O)cc1
active: MDA-MB-435 melanoma -79.5%
inactive: RPMI-8226 leukemia 39.8% | OVCAR-8 ovarian 17.6% | OVCAR-5 ovarian 78.7% | OVCAR-4 ovarian 42% | SK-OV-3 ovarian 63.8% | IGROV1 ovarian 30.5% | OVCAR-3 ovarian 23.4% | NCI/ADR-RES ovarian 36.6% | T-47D breast 44.2% | BT-549 breast 59.4% | SW-620 colon 18.2% | MCF7 breast 26.1% | HCT-116 colon 11.4% | HCC-2998 colon 62.9% | KM12 colon 33%

COC(=O)c1ccc2c(c1)nc(-c1ccc(Cl)cc1)n2-c1cc(C(C)(C)C)[nH]n1
active: MDA-MB-435 melanoma -12.3%
inactive: RPMI-8226 leukemia 56.8% | OVCAR-8 ovarian 83.1% | OVCAR-5 ovarian 121% | OVCAR-4 ovarian 81.4% | SK-OV-3 ovarian 104% | IGROV1 ovarian 54.2% | OVCAR-3 ovarian 41.9% | HS 578T breast 53.3% | NCI/ADR-RES ovarian 14.2% | T-47D breast 76.9% | BT-549 breast 43.9% | SW-620 colon 49.1% | HCT-116 colon 28.5% | HCC-2998 colon 68.1% | KM12 colon 34.6%

Cn1c(=O)c2c(nc(N/N=C/c3ccccc3Cl)n2C)n(C)c1=O
inactive: RPMI-8226 leukemia 111% | OVCAR-8 ovarian 98.6% | OVCAR-5 ovarian 95.7% | OVCAR-4 ovarian 115% | SK-OV-3 ovarian 110% | IGROV1 ovarian 102% | OVCAR-3 ovarian 119% | HS 578T breast 137% | NCI/ADR-RES ovarian 97.3% | T-47D breast 105% | BT-549 breast 102% | MDA-MB-435 melanoma 109% | SW-620 colon 108% | HCT-116 colon 97.5% | KM12 colon 140%

COc1ccc(C2NC(=O)c3cc4c(cc3N2)OCO4)cc1 (centres undefined)
active: SK-OV-3 ovarian -7.72% | OVCAR-3 ovarian -45.9% | NCI/ADR-RES ovarian 3.94% | MDA-MB-435 melanoma -41.6% | HCC-2998 colon 9.52% | KM12 colon 9.55%
inactive: RPMI-8226 leukemia 27.8% | OVCAR-8 ovarian 22.3% | OVCAR-5 ovarian 45.3% | OVCAR-4 ovarian 59.5% | IGROV1 ovarian 42.8% | HS 578T breast 16.4% | T-47D breast 65.5% | BT-549 breast 59.1% | SW-620 colon 24.1% | MCF7 breast 18.2%

COc1ccc(-c2cnnn2-c2nonc2-n2cccc2)cc1
active: SK-OV-3 ovarian -4.76% | OVCAR-3 ovarian -38.9% | HS 578T breast -1.93% | NCI/ADR-RES ovarian 6.88% | MDA-MB-435 melanoma -44.1% | HCT-116 colon 8.3% | HCC-2998 colon 6.73%
inactive: RPMI-8226 leukemia 27.9% | OVCAR-8 ovarian 31.3% | OVCAR-5 ovarian 37.2% | OVCAR-4 ovarian 42.9% | T-47D breast 44.8% | BT-549 breast 47.6% | SW-620 colon 19.1% | MCF7 breast 14.5%

c1ccc2c(N=NSc3ncnc4nc[nH]c34)c3ccccc3nc2c1
inactive: HS 578T breast 53.6% | BT-549 breast 27.9%
active: RPMI-8226 leukemia -1.28% | OVCAR-8 ovarian -25.7% | OVCAR-5 ovarian -9.11% | OVCAR-4 ovarian -8.92% | SK-OV-3 ovarian -14.2% | IGROV1 ovarian 6.28% | OVCAR-3 ovarian 5.13% | NCI/ADR-RES ovarian -33.4% | T-47D breast -23.7% | MDA-MB-435 melanoma 5.09% | SW-620 colon -27.6% | MCF7 breast -27.7% | HCT-116 colon -33.7% | HCC-2998 colon 6.89% | KM12 colon 9.38%

NNC(=O)CSc1nc2scc(-c3ccccc3)c2c(=O)n1-c1ccccc1
inactive: RPMI-8226 leukemia 109% | OVCAR-8 ovarian 123% | OVCAR-5 ovarian 98% | OVCAR-4 ovarian 92.8% | SK-OV-3 ovarian 120% | IGROV1 ovarian 102% | OVCAR-3 ovarian 99.5% | HS 578T breast 89.2% | NCI/ADR-RES ovarian 103% | BT-549 breast 131% | MDA-MB-435 melanoma 121% | SW-620 colon 112% | MCF7 breast 97.8% | HCT-116 colon 91.9% | HCC-2998 colon 84.2% | KM12 colon 108%

CSc1nc(N)c2[nH]c(-c3cc4ccccc4[nH]c3=O)nc2n1
inactive: RPMI-8226 leukemia 85.1% | OVCAR-8 ovarian 90.2% | OVCAR-5 ovarian 119% | OVCAR-4 ovarian 83.7% | SK-OV-3 ovarian 66.1% | IGROV1 ovarian 61.5% | OVCAR-3 ovarian 119% | HS 578T breast 94.6% | NCI/ADR-RES ovarian 94.8% | T-47D breast 72.9% | BT-549 breast 47.9% | MDA-MB-435 melanoma 102% | SW-620 colon 90.1% | MCF7 breast 65.7% | HCT-116 colon 53.9% | HCC-2998 colon 95% | KM12 colon 96.9%

COc1cc(Nc2ncccc2/C=C/C(=O)c2cc(OC)c(OC)c(OC)c2)cc(OC)c1OC
inactive: RPMI-8226 leukemia 52.1% | OVCAR-8 ovarian 71.4% | OVCAR-5 ovarian 102% | OVCAR-4 ovarian 83.1% | SK-OV-3 ovarian 97.4% | IGROV1 ovarian 87.1% | HS 578T breast 99.5% | NCI/ADR-RES ovarian 79.4% | T-47D breast 34.1% | BT-549 breast 100% | MDA-MB-435 melanoma 61.4% | SW-620 colon 71.9% | HCT-116 colon 60.6% | HCC-2998 colon 93.5% | KM12 colon 71.1%
active: MCF7 breast 9.35%

O=C1OCC2=C1C(c1ccccc1)c1cc3c(cc1N2CCO)CCC3 (centres undefined)
active: SK-OV-3 ovarian -20.7% | OVCAR-3 ovarian -21.6% | HS 578T breast 3.94% | NCI/ADR-RES ovarian -70.4% | BT-549 breast -1.32% | MDA-MB-435 melanoma -31.9% | MCF7 breast -3.45% | HCC-2998 colon -19.8%
inactive: RPMI-8226 leukemia 23.9% | OVCAR-8 ovarian 36.5% | OVCAR-5 ovarian 26.1% | OVCAR-4 ovarian 30% | IGROV1 ovarian 12.4% | SW-620 colon 21.5% | KM12 colon 11.2%

C=C(C)[C@@H]1CC[C@]2(C(=O)NC(COC(=O)C(Cl)Cl)(COC(=O)C(Cl)Cl)COC(=O)C(Cl)Cl)CC[C@]3(C)[C@H](CC[C@@H]4[C@@]5(C)CC[C@H](OC(C)=O)C(C)(C)[C@@H]5CC[C@]43C)[C@@H]12
inactive: OVCAR-8 ovarian 73.6% | OVCAR-5 ovarian 80.7% | OVCAR-4 ovarian 54.5% | SK-OV-3 ovarian 82.1% | IGROV1 ovarian 84.3% | OVCAR-3 ovarian 57.5% | HS 578T breast 71.5% | NCI/ADR-RES ovarian 71% | T-47D breast 31.9% | BT-549 breast 80.4% | MDA-MB-435 melanoma 73.6% | SW-620 colon 62.1% | MCF7 breast 21.4% | HCC-2998 colon 66.1% | KM12 colon 36.8%
active: RPMI-8226 leukemia 2.68% | HCT-116 colon -16.7%

CCC(=O)OCc1ccc(OC)cc1
inactive: RPMI-8226 leukemia 107% | OVCAR-8 ovarian 102% | OVCAR-5 ovarian 95% | OVCAR-4 ovarian 107% | SK-OV-3 ovarian 108% | IGROV1 ovarian 102% | OVCAR-3 ovarian 110% | HS 578T breast 135% | NCI/ADR-RES ovarian 99.4% | T-47D breast 103% | BT-549 breast 104% | MDA-MB-435 melanoma 112% | SW-620 colon 111% | MCF7 breast 107% | HCT-116 colon 98.7% | KM12 colon 137%
